Measurements published in the supplement of paper PMC11417369.
The full ranking holds about 25,000 sequences; the median of “ln(normalized median fluorescence intensity)” is about 7.1, and the highest 2% start at about 10. Many of the other results were omitted from the sample, so the highest values are more common in it than they were.

System: PfSIP2 AP2 domain 1 (GST-tagged)
Experiment: gcPBM binding intensity (ln(normalized median fluorescence intensity)); higher = stronger DNA binding
Procedure, shortened: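 An Agilent 4 × 180k array carrying primer-extended double-stranded 36-bp intergenic genomic probes and negative controls received GST-tagged P. falciparum DNA-binding domains expressed in E. coli, about 25 μg on average, for 1 h. The binding buffer contained 1× PBS, 1% milk, 0.2 mg/ml BSA, 0.5% salmon testes DNA and 0.03% Triton X-100. Binding intensity is the top Masliner-normalised natural-log median intensity across replicate spots of either probe orientation, read after Alexa488 anti-GST antibody staining and a 488 nm scan.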

Compared with “ATTTAATTCGTACATACACACGCACATATATATATA [CACACA_site8415]”, “CTATTAAAAAAATTATGTACACAACGTCTCTATATA [XGTACX_site4813]” is lower in “gcPBM binding intensity (ln)” value: 8.85 for the first, 7.01 for the second.

Going from “TTTTTTAAAATATATATAATGAATTTTTTTTTTTTT [CACACA_negctrl_site1577]” to “TGATCAAATAAGTTTGCATGTCAACAATGCATATAT [TGCATGCA_site1025]”, the “gcPBM binding intensity (ln)” value rises from 7.05 to 7.19.

Going from “AAAAAAAAAAAAGATACACACAAAAATGGATATATA [CACACA_site7069]” to CAATTATTGTAATGCATGCACTGAATATAAAAAGAA, the “gcPBM binding intensity (ln)” value rises from 6.77 to 9.18.

Going from “AAAAAATAAATAAATACACACACACTAATATATATA [CACACA_site8488]” to TTATAAAAGACAAAAGTGCATATATACATATGTATA, the “gcPBM binding intensity (ln)” value rises from 7.67 to 8.27.

First: ATTTTATATAATACATGTACAAAAGTTTAAATTTAT [XGTACX_site6196]
Second: TATATATATATATGAGTGCATATGTGTAATATAAAA
The “gcPBM binding intensity (ln)” value of the first is lower: 7.13 for the first, 9.27 for the second.

First: ATTTTTCTAAAATACTGTACAAAGGTGCATAAAAAG [XGTACX_site4425]
Second: TGAGCACAAATACAGGTGCATATAAAATATATGACG
The “gcPBM binding intensity (ln)” value of the first is higher: 11.5 for the first, 10.5 for the second.

Going from TTTTTTTGTTAAAAGGTGCTAATATATATAAGTGCT to “AGGTTATAAATAAATACACACATACAAAAATATGAC [CACACA_site4773]”, the “gcPBM binding intensity (ln)” value falls from 9.03 to 6.94.

Compared with “GTTATAAATAAATACACACATACAAAAATATGACGT [CACACA_site1154]”, “TATTTTATATAAAGGTGTACTTATACAAAAATATAT [XGTACX_site7435]” is higher in “gcPBM binding intensity (ln)” value: 6.94 for the first, 7.22 for the second.

First: TTTTCTCTAAAAAGGTGTACAACTAATAATGCACTG [XGTACX_site6074]
Second: ATGTTTGAGCCTAAGGTGCATATAAAAATATATGTG [GTGCAC_site9690]
The “gcPBM binding intensity (ln)” value of the first is lower: 9.09 for the first, 10.7 for the second.

First: TATAAATATACAAAGGTGCATAAAAAGTTATGTTTT [GTGCAC_site9832]
Second: GAAAGGAAAAGTTGAACACACAAAGTAAACTATAAG [CACACA_site3535]
The “gcPBM binding intensity (ln)” value of the first is higher: 10.4 for the first, 6.7 for the second.

Going from “TCTATTAACTGATGTGCATGTTATAACCTAGAAGTA [TGCATGCA_site359]” to “TAAAAGTATTCCTTTTGTACATATAATGAAAACAAT [XGTACX_site2069]”, the “gcPBM binding intensity (ln)” value falls from 7.42 to 6.8.

Compared with “TGATAAAATATTAAATTATTTCTTTATTTAAAGATT [CACACA_negctrl_site370]”, “AAGATAAATTATTATAAATCAATTGTGCCAACAATA [CACACA_negctrl_site144]” is higher in “gcPBM binding intensity (ln)” value: 6.67 for the first, 6.69 for the second.

Compared with “ATTATAAAAATATCGTGTACATATTTTTTAAAATAA [XGTACX_site5072]”, “TTATACCATATTTATAGTACGTACAAATAAATCAAT [XGTACX_site4975]” is higher in “gcPBM binding intensity (ln)” value: 7.12 for the first, 7.3 for the second.

First: TTAATCCACAGACACACACACACAAAATAAAATACA [CACACA_site244]
Second: AAGATCGCATGAAATGAACACACATAAAAAAAATAT [CACACA_site9353]
The “gcPBM binding intensity (ln)” value of the first is higher: 7.22 for the first, 7.05 for the second.

Compared with “AAATTGAGACAACAGGTGCATATAAATATACAGTGT [GTGCAC_site9634]”, TATATACATGTGAGAGTGCATATAGACATAAAAAAT is lower in “gcPBM binding intensity (ln)” value: 10.6 for the first, 8.96 for the second.

First: TTTTGTTCATACAAATTGGAACAAGACAAAAATATA [XGTACX_negctrl_site327]
Second: ATAACATTCATATTCACACAAAAATATACTACATAG [CACACA_site4529]
The “gcPBM binding intensity (ln)” value of the first is higher: 7.16 for the first, 7.09 for the second.

Compared with “ATACATTCAAAATATACACACATATATATATAATAT [CACACA_site950]”, “ATACATATTAACAAGGTGCAAATGGATTTCATAAAA [GTGCAC_site9775]” is higher in “gcPBM binding intensity (ln)” value: 7.13 for the first, 10.7 for the second.

First: AAGACAATATATGCAGTGCATATACATACATATATA
Second: TATATTGCAAAAAGTACACACATAAATAAATACATA [CACACA_site6589]
The “gcPBM binding intensity (ln)” value of the first is higher: 8.3 for the first, 7.23 for the second.

Going from “ACAAGCTTTCATAAGGTGCAATGATTTAACAAAAAA [GTGCAC_site9726]” to “AATATACATAACAAGGTGCAAAAAATATTGTTCATA [GTGCAC_site9499]”, the “gcPBM binding intensity (ln)” value rises from 10.1 to 10.9.

First: AATACATATTCAAAGGTGCAAAATAAAAATATACAT [GTGCAC_site9743]
Second: ATATATTTAAAAAAATGTACAAATCATAAATGCAAG [XGTACX_site4230]
The “gcPBM binding intensity (ln)” value of the first is higher: 11 for the first, 7.07 for the second.

Compared with “AGAAAGGTGGTATTAAAAGAATAACCTATGAATAAA [GTGCAC_negctrl_site325]”, “CCATATAATATGAACAGTACACACAAAATAAATTCG [XGTACX_site7590]” is higher in “gcPBM binding intensity (ln)” value: 6.79 for the first, 7.08 for the second.

Going from “ATCAAAAAAAAAAAAAGTACACAAAATTTTTTATTA [XGTACX_site7986]” to “CTATTGTTAAATATAATACACACGTTTTTAAAAATA [CACACA_site2183]”, the “gcPBM binding intensity (ln)” value rises from 6.88 to 6.97.

Compared with “GTTTAACTGTTTTATACACACAATGTATACAATAAA [CACACA_site2959]”, “TTTTTATAATAAAAAAATATAACTATATTAAGCCAC [CACACA_negctrl_site555]” is higher in “gcPBM binding intensity (ln)” value: 7.02 for the first, 7.1 for the second.

Compared with “AATATATTTTCCTGCAAACACACATATAAATGTGTA [CACACA_site532]”, “TCAACCAAAACATAAGCATGCAATATATTTTTATAC [TGCATGCA_site560]” is higher in “gcPBM binding intensity (ln)” value: 6.96 for the first, 7.16 for the second.

Compared with “TTTATAATTTATATCACACACATATATATATAGTAA [CACACA_site8]”, “TTTCTATATAGATTTGCACACATAAAAATGCTTATA [CACACA_site2390]” is higher in “gcPBM binding intensity (ln)” value: 7.05 for the first, 7.18 for the second.

“ATCGGTAATATTAACACACACATTTATATATATTTA [CACACA_site1084]” and “AACATTTTAAATTATACACACATTTTGAATATATAT [CACACA_site3470]” are the same in “gcPBM binding intensity (ln)” value: 7.2 for the first, 7.2 for the second.

Going from “ATCGGTAATATTAACACACACATTTATTTATATTTA [CACACA_site6638]” to “ATATCGTGTGCATTAACACACATTTATTTGAATAAA [CACACA_site7162]”, the “gcPBM binding intensity (ln)” value rises from 7.01 to 7.65.

Compared with “ACATATCGGGTGCATTAACACACATTTATTTGAATA [CACACA_site8736]”, “ATATCGGGTGCATTAACACACATTTATTTGAATAAA [CACACA_site2350]” is higher in “gcPBM binding intensity (ln)” value: 11.6 for the first, 11.7 for the second.

Compared with “TTTTTATTTTTTCAGTGTACATTTAAATTATCTTAT [XGTACX_site3905]”, “ATTATTATTATATATGCATGTAAAATATTAAAGTAC [TGCATGCA_site914]” is higher in “gcPBM binding intensity (ln)” value: 6.98 for the first, 7.59 for the second.
